In PubChem BioAssay (EPA / NIEHS):
Records with an inconclusive call do not appear. Calls of active or inactive are those of the source. How the source made its calls, unless noted: active means hit-call score of the fitted dose curve at least 0.9, where 1 is the maximum; inactive means score below 0.9.

Tests used:
[1] = target: Oxysterols receptor LXR-beta (Homo sapiens) (UniProt P55055); test: ATG_LXRb_TRANS: Attagene TRANS-FACTORIAL HepG2 Assay for human Liver X Receptor beta (LXRb) (AID 2282981; active means hit-call score of the fitted dose curve at least 0.9, where 1 is the maximum); conditions: HepG2 Attagene TRANS GAL4-LXRb reporter, mRNA
Oxysterols receptor LXR-beta (Homo sapiens), sequence (P55055 whole entry, looked up, the tested form may be a part): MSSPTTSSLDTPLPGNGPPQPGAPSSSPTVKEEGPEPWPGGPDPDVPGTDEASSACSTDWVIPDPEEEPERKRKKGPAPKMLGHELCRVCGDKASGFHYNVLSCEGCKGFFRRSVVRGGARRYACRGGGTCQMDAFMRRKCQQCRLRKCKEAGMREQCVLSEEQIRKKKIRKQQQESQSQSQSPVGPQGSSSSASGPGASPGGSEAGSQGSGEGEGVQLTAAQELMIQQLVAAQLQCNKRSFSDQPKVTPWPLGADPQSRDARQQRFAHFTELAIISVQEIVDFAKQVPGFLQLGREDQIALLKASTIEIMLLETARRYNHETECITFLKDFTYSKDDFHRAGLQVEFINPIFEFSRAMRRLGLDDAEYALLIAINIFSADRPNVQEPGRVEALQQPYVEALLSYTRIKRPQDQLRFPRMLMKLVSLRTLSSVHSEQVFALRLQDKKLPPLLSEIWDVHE
Procedure, shortened: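 Readout: fluorescent reporter mRNA fragments resolved by capillary electrophoresis after RT-PCR. System: transiently transfected human HepG2, exogenous LXRb-Gal4 chimera driving GAL4-UAS reporter, 24 h dosing. Activity fitted upward against DMSO baseline.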

[2] = ATG_M_06_TRANS: Attagene TRANS-FACTORIAL HepG2 Assay for M06 Transcription Factor (Internal Marker) (AID 2282983; active means hit-call score of the fitted dose curve at least 0.9, where 1 is the maximum); conditions: HepG2 Attagene TRANS M06 internal marker reporter
Procedure, shortened: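 Read-out: fluorescent reporter cDNA fragments resolved by capillary electrophoresis after RT-PCR and HpaI cut. Source cells were HepG2 carrying transfected multi-reporter GAL4 constructs, dosed 24 h. Increase over DMSO control analysed.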

[3] = ATG_M_32_TRANS: Attagene TRANS-FACTORIAL HepG2 Assay for M32 Transcription Factor (Internal Marker) (AID 2282984; active means hit-call score of the fitted dose curve at least 0.9, where 1 is the maximum;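 further: transcript level of a background control reporter unit measured by RT-PCR and capillary electrophoresis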); conditions: HepG2 Attagene TRANS M32 internal marker reporter
Procedure, shortened: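 Read-out: fluorescent reporter cDNA fragments resolved by capillary electrophoresis after RT-PCR of total RNA. Transfected HepG2 cells were exposed to chemical for 24 h. Activity scored in the positive direction relative to DMSO.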

[4] = target: Nuclear receptor subfamily 4 group A member 2 (Homo sapiens) (UniProt P43354); test: ATG_NURR1_TRANS: Attagene TRANS-FACTORIAL HepG2 Assay for human Nuclear Receptor Related Protein 1 (NURR1) (AID 2282985; active means hit-call score of the fitted dose curve at least 0.9, where 1 is the maximum); conditions: HepG2 Attagene TRANS reporter, mRNA readout
Nuclear receptor subfamily 4 group A member 2 (Homo sapiens), sequence (P43354 whole entry, looked up, the tested form may be a part): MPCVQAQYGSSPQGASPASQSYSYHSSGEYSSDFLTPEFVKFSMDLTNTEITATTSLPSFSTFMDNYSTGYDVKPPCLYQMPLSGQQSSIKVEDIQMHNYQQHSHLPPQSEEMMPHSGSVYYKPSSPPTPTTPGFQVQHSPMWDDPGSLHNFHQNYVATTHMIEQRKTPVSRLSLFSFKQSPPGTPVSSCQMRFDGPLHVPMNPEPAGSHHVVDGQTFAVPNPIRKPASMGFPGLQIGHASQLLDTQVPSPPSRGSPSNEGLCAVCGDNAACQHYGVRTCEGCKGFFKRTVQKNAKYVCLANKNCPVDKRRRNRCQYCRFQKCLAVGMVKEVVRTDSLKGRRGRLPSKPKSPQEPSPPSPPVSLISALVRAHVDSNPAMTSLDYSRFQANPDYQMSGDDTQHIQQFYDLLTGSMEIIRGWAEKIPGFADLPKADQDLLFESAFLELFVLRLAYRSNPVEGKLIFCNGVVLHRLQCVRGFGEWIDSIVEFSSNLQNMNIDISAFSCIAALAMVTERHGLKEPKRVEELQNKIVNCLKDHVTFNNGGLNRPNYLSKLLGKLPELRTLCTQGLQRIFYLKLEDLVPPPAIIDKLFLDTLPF
Procedure, shortened: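 Read-out: reporter mRNA induction by RT-PCR plus capillary electrophoresis with fluorescence detection, after 24 h dosing of transfected HepG2 cells. Exogenous NR-Gal4 chimera activity drives GAL4-UAS reporter; activity fitted upward versus DMSO.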

[5] = target: Transcriptional activator Myb (Homo sapiens) (UniProt P10242); test: ATG_Myb_CIS: Attagene CIS-FACTORIAL HepG2 Assay for human Myeloblastosis (Myb) Proto-Oncogene Transcription Factor (AID 2282986); conditions: HepG2 Attagene CIS-FACTORIAL Myb reporter transcription; actives raise or lower the signal
Transcriptional activator Myb (Homo sapiens), sequence (P10242 whole entry, looked up): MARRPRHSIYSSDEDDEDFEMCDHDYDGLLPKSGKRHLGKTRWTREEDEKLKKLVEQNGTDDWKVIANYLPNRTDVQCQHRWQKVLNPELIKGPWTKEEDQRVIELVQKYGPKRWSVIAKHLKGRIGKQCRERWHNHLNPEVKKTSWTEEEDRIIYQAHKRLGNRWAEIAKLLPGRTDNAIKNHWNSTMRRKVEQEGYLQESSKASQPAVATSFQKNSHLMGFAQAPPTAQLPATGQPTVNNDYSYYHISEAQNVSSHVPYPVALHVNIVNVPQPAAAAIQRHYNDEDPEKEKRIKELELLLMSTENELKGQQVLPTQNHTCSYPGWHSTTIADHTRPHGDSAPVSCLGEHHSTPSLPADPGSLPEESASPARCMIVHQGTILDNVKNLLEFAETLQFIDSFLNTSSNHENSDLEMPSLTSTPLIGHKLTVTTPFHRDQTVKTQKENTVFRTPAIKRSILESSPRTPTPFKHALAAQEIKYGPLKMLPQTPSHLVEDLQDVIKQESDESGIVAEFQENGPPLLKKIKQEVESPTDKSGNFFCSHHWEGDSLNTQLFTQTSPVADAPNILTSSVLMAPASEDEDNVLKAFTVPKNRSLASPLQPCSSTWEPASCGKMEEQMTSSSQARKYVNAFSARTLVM
Procedure, shortened: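 Reporter mRNA is quantified by RT-PCR and capillary electrophoresis 24 h after dosing HepG2 cells transfected with cis-regulated reporter units, which track endogenous transcription factor activity. Gain and loss of signal are fitted versus DMSO baseline.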

[6] = target: Nuclear respiratory factor 1 (Homo sapiens) (UniProt Q16656); test: ATG_NRF1_CIS: Attagene CIS-FACTORIAL HepG2 Assay for human Nuclear Respiratory Factor 1 (NRF1) Orphan Gene (AID 2282987); conditions: HepG2 NRF1 cis-element reporter, Attagene multiplex; actives raise or lower the signal
Nuclear respiratory factor 1 (Homo sapiens), sequence (Q16656 whole entry, looked up): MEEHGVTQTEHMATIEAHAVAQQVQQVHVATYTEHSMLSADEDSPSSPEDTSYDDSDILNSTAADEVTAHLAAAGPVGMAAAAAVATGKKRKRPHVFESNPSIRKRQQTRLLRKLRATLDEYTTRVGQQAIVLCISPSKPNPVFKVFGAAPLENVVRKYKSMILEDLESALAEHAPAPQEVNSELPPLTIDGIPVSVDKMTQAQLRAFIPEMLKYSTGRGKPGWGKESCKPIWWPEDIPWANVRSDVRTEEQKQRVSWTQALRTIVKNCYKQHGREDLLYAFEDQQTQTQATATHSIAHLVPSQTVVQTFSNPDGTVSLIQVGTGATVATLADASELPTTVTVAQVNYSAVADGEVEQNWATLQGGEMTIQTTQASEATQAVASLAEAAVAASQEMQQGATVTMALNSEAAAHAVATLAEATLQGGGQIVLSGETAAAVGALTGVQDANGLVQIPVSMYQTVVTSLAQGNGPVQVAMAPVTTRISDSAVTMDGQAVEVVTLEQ
Procedure, shortened: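 Endogenous NRF1-driven reporter transcription in transfected HepG2 cells after 24 h treatment. Readout: RT-PCR products, 6-FAM labelled and resolved by capillary electrophoresis; changes fitted both directions relative to DMSO.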

[7] = ATG_NFI_CIS: Attagene CIS-FACTORIAL HepG2 Assay for human Nuclear Factor I (NFI) (AID 2282989); conditions: HepG2 cis-regulatory reporter, NFI response element transcription; actives raise or lower the signal
Procedure, shortened: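 HepG2, transient MRTU, 24 h exposure; RNA→cDNA→PCR→FAM label→HpaI→CE fluorescence. Bidirectional fit, DMSO = baseline.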

[8] = target: Myc proto-oncogene protein (Homo sapiens) (UniProt P01106); test: ATG_Myc_CIS: Attagene CIS-FACTORIAL HepG2 Assay for human Myelocytomatosis (Myc) Proto-Oncogene Transcription Factor (AID 2282990); conditions: HepG2, Attagene cis-reporter transcription factor activity; actives raise or lower the signal
Myc proto-oncogene protein (Homo sapiens), sequence (P01106 whole entry, looked up): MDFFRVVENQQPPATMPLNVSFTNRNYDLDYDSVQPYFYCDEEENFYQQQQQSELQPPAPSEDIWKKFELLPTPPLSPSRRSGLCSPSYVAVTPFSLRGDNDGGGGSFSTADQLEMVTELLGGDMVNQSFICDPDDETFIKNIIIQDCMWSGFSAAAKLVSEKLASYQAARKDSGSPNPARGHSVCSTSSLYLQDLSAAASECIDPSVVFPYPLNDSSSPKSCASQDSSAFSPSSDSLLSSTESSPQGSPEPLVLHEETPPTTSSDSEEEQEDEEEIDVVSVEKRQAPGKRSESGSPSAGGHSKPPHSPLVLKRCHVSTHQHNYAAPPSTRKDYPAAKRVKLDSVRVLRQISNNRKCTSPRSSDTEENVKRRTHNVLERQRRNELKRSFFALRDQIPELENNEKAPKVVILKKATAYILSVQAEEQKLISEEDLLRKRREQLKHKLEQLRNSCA
Procedure, shortened: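 Transiently transfected HepG2 cells bearing cis-promoter reporter units for endogenous transcription factors; 24 h exposure. Reporter mRNA measured by RT-PCR, 6-FAM primer extension, HpaI cut and capillary electrophoresis; bidirectional fit relative to DMSO.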

[9] = ATG_NF_kB_CIS: Attagene CIS-FACTORIAL HepG2 Assay for human Nuclear Factor Kappa B (NF-kB) (AID 2282991); conditions: HepG2 Attagene cis-factorial NF-kB reporter mRNA; actives raise or lower the signal
Procedure, shortened: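 Readout is reporter transcript level, gain or loss versus DMSO, measured 24 h post-dose via RT-PCR, fluorescent labelling and capillary electrophoresis. Human HepG2 liver cells carried transiently transfected CIS reporter constructs reflecting endogenous factors.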

[10] = ATG_NRF2_ARE_CIS: Attagene CIS-FACTORIAL HepG2 Assay for human Nuclear Factor Erythroid 2 Related Factor 2 (NFR2) response to Antioxidant Response Elements (ARE) (AID 2282992); conditions: HepG2 Attagene ARE/NRF2 reporter, transcription factor activity; actives raise or lower the signal;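 on AC50: reporter mRNA level measured by RT-PCR and capillary electrophoresis fluorescence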
Procedure, shortened: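 Endogenous transcription factor activity in human liver HepG2 cells is tracked via a cis-element-driven reporter within a multiplexed set. mRNA induction is read by RT-PCR and capillary electrophoresis after 24 h, with DMSO as baseline.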

[11] = ATG_Oct_MLP_CIS: Attagene CIS-FACTORIAL HepG2 Assay for human Octamer-Binding Transcription Factor (Oct) (AID 2282993); conditions: HepG2 Attagene cis-factorial Oct reporter, mRNA; actives raise or lower the signal
Procedure, shortened: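 Multiplexed cis-reporter assay in human liver HepG2 cells, 24 h incubation. Reporter RNA amplified and labelled, then resolved by capillary electrophoresis; DMSO serves as negative control and baseline.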

[12] = target: Cellular tumor antigen p53 (Homo sapiens) (UniProt P04637); test: ATG_p53_CIS: Attagene CIS-FACTORIAL HepG2 Assay for human p53 Transcription Factor (AID 2282994); conditions: HepG2 p53 cis-element reporter, Attagene mRNA; actives raise or lower the signal
Cellular tumor antigen p53 (Homo sapiens), sequence (P04637 whole entry, looked up, the tested form may be a part): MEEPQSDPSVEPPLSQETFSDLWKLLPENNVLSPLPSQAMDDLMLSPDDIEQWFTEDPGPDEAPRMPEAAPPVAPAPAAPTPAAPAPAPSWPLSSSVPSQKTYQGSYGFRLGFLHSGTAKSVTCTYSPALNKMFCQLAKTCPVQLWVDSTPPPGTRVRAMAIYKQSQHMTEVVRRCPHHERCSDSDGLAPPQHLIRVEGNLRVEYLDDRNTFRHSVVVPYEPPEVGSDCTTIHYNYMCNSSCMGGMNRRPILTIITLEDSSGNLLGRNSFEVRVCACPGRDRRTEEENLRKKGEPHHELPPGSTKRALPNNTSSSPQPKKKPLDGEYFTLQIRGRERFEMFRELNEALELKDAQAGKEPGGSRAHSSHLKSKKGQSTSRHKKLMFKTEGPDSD
Procedure, shortened: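 Steps: transfect HepG2 with multiplexed cis reporter constructs; dose chemicals 24 h; extract RNA, reverse-transcribe, PCR-amplify reporter sequences; FAM-label, HpaI-digest, resolve fragments by CE. Activity fitted both directions relative to DMSO.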

[13] = BSK_3C_TissueFactor: BioMAP Diversity Plus: 3C Assay for Tissue Factor Biomarker Activity (AID 2282997); conditions: BioMAP 3C HUVEC, tissue factor biomarker readout; actives raise or lower the signal
Procedure, shortened: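 HUVEC, 3C system, 24 h post-dose; Tissue Factor by ELISA; bidirectional fit vs DMSO baseline.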

[14] = BSK_3C_uPAR: BioMAP Diversity Plus: 3C Assay for Urokinase-type plasminogen activator receptor (uPAR) Biomarker Activity (AID 2282998); conditions: BioMAP 3C HUVEC, uPAR biomarker ELISA; actives raise or lower the signal
Procedure, shortened: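 Dose primary human umbilical vein endothelial cells, incubate 24 h, measure cell-surface uPAR by ELISA, then fit the signal in both directions against the DMSO negative control.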

[15] = BSK_3C_VCAM1: BioMAP Diversity Plus: 3C Assay for Vascular cell adhesion molecule 1 (VCAM1) Biomarker Activity (AID 2282999); conditions: BioMAP 3C HUVEC, VCAM1 ELISA, cytokine-stimulated; actives raise or lower the signal
Procedure, shortened: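 HUVEC primary cells, 24 h compound exposure; VCAM-1 by ELISA; gain/loss of signal fitted bidirectionally vs DMSO baseline.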

[16] = target: human Peroxisome Proliferator-activated Receptor alpha (PPARa), PPARA (gene 5465) (UniProt Q07869); test: ATG_PPARa_TRANS: Attagene TRANS-FACTORIAL HepG2 Assay for human Peroxisome Proliferator-activated Receptor alpha (PPARa) (AID 2283001; active means hit-call score of the fitted dose curve at least 0.9, where 1 is the maximum)
human Peroxisome Proliferator-activated Receptor alpha (PPARa), PPARA (gene 5465), sequence (Q07869 whole entry, looked up, the tested form may be a part): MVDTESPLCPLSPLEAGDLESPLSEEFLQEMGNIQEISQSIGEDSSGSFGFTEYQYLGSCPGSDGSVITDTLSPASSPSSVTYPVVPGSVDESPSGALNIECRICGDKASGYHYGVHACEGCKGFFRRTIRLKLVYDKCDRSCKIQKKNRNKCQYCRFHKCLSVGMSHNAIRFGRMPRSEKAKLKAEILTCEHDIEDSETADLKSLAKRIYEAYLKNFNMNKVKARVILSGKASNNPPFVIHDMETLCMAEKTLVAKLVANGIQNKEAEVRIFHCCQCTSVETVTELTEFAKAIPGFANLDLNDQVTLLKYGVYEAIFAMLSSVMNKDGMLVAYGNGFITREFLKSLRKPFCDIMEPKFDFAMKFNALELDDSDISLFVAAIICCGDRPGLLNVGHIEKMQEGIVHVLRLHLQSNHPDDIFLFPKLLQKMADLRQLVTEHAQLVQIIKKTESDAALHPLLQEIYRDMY
Procedure, shortened: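 Transient HepG2 transfection, GAL4-UAS reporters, NR-Gal4 chimeras; 24 h compound exposure. Readout: reporter transcripts by RT-PCR, 6-FAM primer extension, HpaI digest, capillary electrophoresis. Positive direction vs DMSO baseline.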

[17] = BSK_4H_Eotaxin3: BioMAP Diversity Plus: 4H Assay for Eotaxin 3 Biomarker Activity (AID 2283000); conditions: primary human endothelial cells (HUVEC); actives raise or lower the signal
Procedure, shortened: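 Readout is Eotaxin-3 (CCL26) level by ELISA in primary human umbilical vein endothelial cells harvested 24 h after chemical exposure; activity fitted in both directions against DMSO control.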

[18] = target: human Peroxisome Proliferator-activated Receptor delta (PPARd), PPARD (gene 5467) (UniProt Q03181); test: ATG_PPARd_TRANS: Attagene TRANS-FACTORIAL HepG2 Assay for human Peroxisome Proliferator-activated Receptor delta (PPARd) (AID 2283002; active means hit-call score of the fitted dose curve at least 0.9, where 1 is the maximum)
human Peroxisome Proliferator-activated Receptor delta (PPARd), PPARD (gene 5467), sequence (Q03181 whole entry, looked up, the tested form may be a part): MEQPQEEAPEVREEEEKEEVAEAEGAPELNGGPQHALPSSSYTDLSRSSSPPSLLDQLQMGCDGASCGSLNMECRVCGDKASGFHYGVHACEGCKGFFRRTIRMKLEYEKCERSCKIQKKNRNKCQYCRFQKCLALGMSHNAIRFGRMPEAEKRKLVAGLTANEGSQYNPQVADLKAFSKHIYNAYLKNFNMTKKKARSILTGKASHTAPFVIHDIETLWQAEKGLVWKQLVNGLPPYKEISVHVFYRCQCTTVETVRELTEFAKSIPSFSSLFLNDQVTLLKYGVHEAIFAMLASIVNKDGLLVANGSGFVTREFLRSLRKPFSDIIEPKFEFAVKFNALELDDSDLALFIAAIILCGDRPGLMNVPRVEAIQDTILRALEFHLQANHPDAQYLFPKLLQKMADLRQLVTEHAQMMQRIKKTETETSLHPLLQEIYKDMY
Procedure, shortened: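 HepG2 cells transiently transfected with GAL4-UAS multiplexed reporter units driven by exogenous chimeric NR-GAL4 proteins; 24 h compound exposure. Reporter mRNA measured by RT-PCR, 6-FAM primer extension, HpaI digestion and capillary electrophoresis; gain of signal fitted relative to DMSO.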

[19] = target: Hepatocyte nuclear factor 4-alpha (Homo sapiens) (UniProt P41235); test: ATG_HNF4a_TRANS: Attagene TRANS-FACTORIAL HepG2 Assay for human Hepatocyte Nuclear Factor 4 alpha (HNF4a) (AID 2282982; active means hit-call score of the fitted dose curve at least 0.9, where 1 is the maximum); conditions: HepG2 HNF4a transactivation reporter, mRNA readout
Hepatocyte nuclear factor 4-alpha (Homo sapiens), sequence (P41235 whole entry, looked up): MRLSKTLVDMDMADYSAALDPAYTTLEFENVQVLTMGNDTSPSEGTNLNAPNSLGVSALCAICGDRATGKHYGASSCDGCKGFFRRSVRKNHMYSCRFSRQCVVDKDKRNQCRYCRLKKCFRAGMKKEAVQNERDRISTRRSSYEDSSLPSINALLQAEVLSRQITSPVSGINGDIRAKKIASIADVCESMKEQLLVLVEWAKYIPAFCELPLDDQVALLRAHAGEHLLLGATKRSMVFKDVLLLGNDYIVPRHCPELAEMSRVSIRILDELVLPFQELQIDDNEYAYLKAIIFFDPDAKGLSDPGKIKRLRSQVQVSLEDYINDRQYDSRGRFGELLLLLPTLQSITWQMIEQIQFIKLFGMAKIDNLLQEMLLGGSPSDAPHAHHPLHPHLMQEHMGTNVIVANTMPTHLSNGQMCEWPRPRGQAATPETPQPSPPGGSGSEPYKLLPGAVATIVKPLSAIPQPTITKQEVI
Procedure, shortened: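 Transient MRTU transfection of HepG2, 24 h dosing. Readout: reporter mRNA via RT-PCR + capillary electrophoresis, fluorescence; activity fit upward relative to DMSO control.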

[20] = target: Oxysterols receptor LXR-alpha (Homo sapiens) (UniProt Q13133); test: ATG_LXRa_TRANS: Attagene TRANS-FACTORIAL HepG2 Assay for human Liver X Receptor alpha (LXRa) (AID 2282980; active means hit-call score of the fitted dose curve at least 0.9, where 1 is the maximum); conditions: HepG2 Attagene TRANS reporter, LXRa transactivation
Oxysterols receptor LXR-alpha (Homo sapiens), sequence (Q13133 whole entry, looked up, the tested form may be a part): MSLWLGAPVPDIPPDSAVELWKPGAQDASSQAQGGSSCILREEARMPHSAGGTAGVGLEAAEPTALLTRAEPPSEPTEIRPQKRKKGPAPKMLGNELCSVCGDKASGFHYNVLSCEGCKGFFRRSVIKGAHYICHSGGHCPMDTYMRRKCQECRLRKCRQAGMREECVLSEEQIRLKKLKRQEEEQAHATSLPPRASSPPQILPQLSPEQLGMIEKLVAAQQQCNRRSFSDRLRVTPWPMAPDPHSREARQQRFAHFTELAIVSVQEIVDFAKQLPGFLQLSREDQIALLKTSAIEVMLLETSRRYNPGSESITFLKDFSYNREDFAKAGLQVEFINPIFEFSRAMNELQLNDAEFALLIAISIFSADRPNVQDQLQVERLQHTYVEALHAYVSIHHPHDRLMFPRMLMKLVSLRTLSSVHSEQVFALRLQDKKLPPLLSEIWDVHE
Procedure, shortened: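 Read-out: reporter transcript levels by RT-PCR plus capillary electrophoresis, fluorescence intensity. Transiently transfected HepG2, exogenous NR-GAL4 chimera, GAL4-UAS reporters; 24 h compound exposure. Activity = increase over DMSO negative control.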

Measured: AC50

CCC(C)c1ccc(O)cc1 (stereo unspecified)
active: [9] 100 µM | [10] 67.3 µM | [11] 67.9 µM
inactive: [1] | [2] | [3] | [4] | [5] | [6] | [7] | [8] | [12] | [13] | [14] | [15] | [16]

ClCCOCCCl
inactive: [1] | [3] | [4] | [5] | [6] | [7] | [9] | [11] | [12] | [13] | [14] | [15] | [17] | [18]

Nc1ccc(N=Nc2ccccc2)cc1
inactive: [1] | [19] | [3] | [4] | [5] | [6] | [7] | [8] | [12] | [13] | [14] | [17] | [16]
active: [10] 3.6 µM | [11] 36.2 µM

Clc1ccc(Cl)c(Cl)c1
inactive: [1] | [19] | [2] | [4] | [5] | [6] | [7] | [10] | [11] | [12] | [14] | [18]

CC(C)(C)OOC(=O)c1ccccc1
active: [5] 153 µM | [12] 136 µM
inactive: [1] | [2] | [6] | [7] | [8] | [9] | [11] | [13] | [14] | [15] | [16] | [18]

O=C(Oc1ccc(Br)cc1)N1CCN2CCC1CC2
inactive: [20] | [3] | [5] | [6] | [7] | [8] | [10] | [11] | [13] | [14] | [15] | [17] | [16] | [18]
active: [9] 60.9 µM | [12] 64.9 µM

COC(=O)c1ccccc1N
inactive: [20] | [5] | [6] | [7] | [9] | [10] | [11] | [12] | [14] | [18]

CCCCCCCCn1sccc1=O
active: [5] 11.6 µM | [6] 16.5 µM | [7] 17.2 µM | [9] 21.1 µM | [11] 15.9 µM | [12] 19.9 µM | [14] 15.3 µM | [15] 9.3 µM | [17] 9.13 µM
inactive: [19] | [2] | [3] | [10] | [16]

COC(=O)Nc1nc2ccccc2[nH]1
active: [10] 21.4 µM | [14] 10.9 µM
inactive: [1] | [19] | [2] | [3] | [4] | [5] | [6] | [7] | [11] | [12] | [15] | [16] | [18]
